According to PubChem BioAssay (NCATS):
Inconclusive results are not listed. Entries that show only a call come without a potency. Activity calls are given as the source filed them. Calls come from the whole dose curve; as a rule, active = well fitted inhibition curve with a large enough effect; inconclusive = small, poorly fitted or top-dose-only effect; inactive = flat fitted curve, though single readings scatter.

test system: astro; experiment: Drug repurposing screens with cells derived from glioblastoma tumor samples (AID 1345199); settings: viability, ATP luminescence, 48 h; series mostly up to 45.9 µM; note: nearly all actives have a fitted effect of over 40% in size
Procedure, shortened: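 Primary testing used CD133+ neurospheres from four GBM patients, seven concentrations, 48 h exposure and ATP-based viability; confirmation added three slower-growing patient lines.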

Structure (SMILES)	Potency
CCC(=O)NS(=O)(=O)c1ccc(-c2c(-c3ccccc3)noc2C)cc1	inactive
C[C@]12C=CC(=O)C=C1CC[C@@H]1[C@@H]2[C@@H](O)C[C@@]2(C)[C@H]1CC[C@]2(O)C(=O)COC(=O)CCC(=O)O	inactive
Nc1c(Br)cc(Br)cc1CNC1CCC(O)CC1 (stereo not drawn)	inactive
CCC[C@@H]1C[C@@H](C(=O)N[C@@H]([C@H]2O[C@H](SC)[C@H](OP(=O)(O)O)[C@@H](O)[C@H]2O)[C@H](C)Cl)N(C)C1	inactive
CCC(=O)O[C@]1(C(=O)CCl)[C@@H](C)C[C@H]2[C@@H]3C[C@H](F)C4=CC(=O)C=C[C@]4(C)[C@@]3(F)[C@@H](O)C[C@@]21C	inactive
CC[C@H]1OC(=O)C[C@@H](O)[C@H](C)[C@@H](O[C@@H]2O[C@H](C)[C@@H](O)[C@H](N(C)C)[C@H]2O)[C@@H](CCN2C[C@H](C)C[C@H](C)C2)C[C@@H](C)C(=O)/C=C/C(C)=C/[C@@H]1CO[C@@H]1O[C@H](C)[C@@H](O)[C@@H](OC)[C@H]1OC	inactive
C[C@@H]1C[C@H]2[C@@H]3CCC4=CC(=O)C=C[C@]4(C)[C@@]3(F)[C@@H](O)C[C@]2(C)[C@@]1(O)C(=O)COP(=O)(O)O	inactive
CC(=O)OC(C)OC(=O)C(C)c1ccc(-c2ccccc2)c(F)c1 (stereo not drawn)	inactive
